In PubChem BioAssay (NCI):
Compounds without any hit were thinned out: in the full panel of roughly 83,000, 20% have a hit.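 Activity criterion: percent growth below 10, measured after cells in 96-well plates were exposed to a single compound concentration for 48 hours.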 Values without a mark were called inactive. Calls of active or inactive are those of the source.

How the values were obtained:
Experiment in all cases: NCI-60 one-dose screen, 48 h (100 = growth as untreated, 0 = no growth, -100 = all killed)
Conditions in all cases: 10 µM unless noted
HCT-15 colon = system: HCT-15 colon
HT29 colon = system: HT29 colon
SNB-75 CNS = system: SNB-75 CNS
SNB-19 CNS = system: SNB-19 CNS
U251 CNS = system: U251 CNS
PC-3 prostate = system: PC-3 prostate
SK-MEL-5 melanoma = system: SK-MEL-5 melanoma
UACC-62 melanoma = system: UACC-62 melanoma
LOX IMVI melanoma = system: LOX IMVI melanoma
SK-MEL-28 melanoma = system: SK-MEL-28 melanoma

Compound	growth (HCT-15 colon)	growth (HT29 colon)	growth (SNB-75 CNS)	growth (SNB-19 CNS)	growth (U251 CNS)	growth (PC-3 prostate)	growth (SK-MEL-5 melanoma)	growth (UACC-62 melanoma)	growth (LOX IMVI melanoma)	growth (SK-MEL-28 melanoma) [%]
COc1ccc(C2CC(c3ccc4c(c3)OCO4)=Nc3c(N)ncnc3N2)cc1 (configuration not stated)	94.3%	106%	86.6%	88.8%	101%	98.6%	87.8%	90.3%	101%	–
COc1ccc2cc(-c3cnc4nonc4n3)ccc2c1	22.7%	13.4%	15.8%	37.7%	16.9%	25.5%	31.8%	2.86% (active)	25.5%	–
Cn1cc(-c2nc(-c3c[nH]c4ccncc34)cs2)c2cc(Br)ccc21	-85.4% (active)	-81.9% (active)	-97% (active)	-76% (active)	-84.1% (active)	-86.4% (active)	-47.9% (active)	-86.7% (active)	-90% (active)	–
O=C1OCC2=C1C(c1cccc(F)c1)c1cc3c(cc1N2CCO)OCO3 (configuration not stated)	22.1%	5.77% (active)	16.9%	32.9%	21.7%	25.1%	22.8%	47.2%	34.9%	–
Cc1ccc(N=Nc2c(N)nn(-c3ccccc3)c2N)cc1	21%	11.7%	32.6%	46.7%	28.2%	56.7%	-18.6% (active)	31.5%	47.1%	56.8
COc1cc(Nc2c3ccc(Cl)cc3nc3ccc(OC)cc23)c2ncccc2c1	23.8%	38.1%	70.1%	66.6%	31.5%	38%	33%	36.4%	29.3%	–
CCOC(=O)C/C(=N\Nc1cc(=O)[nH]c2ccc(Cl)cc12)C(=O)OCC	105%	109%	96.7%	94.9%	107%	88.3%	98.7%	92.5%	95.7%	103
CN(C)c1ccc(/C=C2/C=C(c3ccccc3)OC2=O)cc1	91.7%	94.7%	102%	107%	108%	96.9%	87%	92.6%	98.8%	105
Cc1cccc(N2CCN(C(=S)c3ccc4c(c3)OCO4)CC2)c1	12.5%	6.38% (active)	-21.4% (active)	47.1%	20.7%	19.5%	6.14% (active)	29.1%	32.8%	54
CCN1C(=S)N(CC)C2C1NC(=S)N2/N=C/C=C/c1ccccc1OC (configuration not stated)	14.9%	2.78% (active)	-5.85% (active)	26.5%	13.1%	33%	17.3%	23.5%	19%	–
C[N+](C)(C/C=C/c1ccccc1)Cc1ccccc1	97.8%	91.9%	87.5%	104%	102%	97%	95.6%	99.3%	89%	102
COc1ccc2c(c1)c(-c1nonc1-c1cn(C)c3ccc(OC)cc13)cn2C	25.4%	13.1%	24%	36.8%	33.7%	50.1%	38%	26.3%	39.7%	–
CCOC(=O)c1c(NC(=O)CSc2n[nH]c3nc4ccccc4n23)sc(CC)c1C	97.9%	109%	95.3%	103%	97.6%	61.5%	98%	77.9%	99%	–
CCN(CC)CCN(CCN(CC)CC)c1ccccc1	104%	102%	79.1%	87.3%	98.2%	87.4%	97.7%	89.4%	88.7%	108
O=C(O)CCCc1cnc2c3sccc3nc(SCc3c(Cl)cccc3Cl)n12	36.9%	15.6%	16%	41%	29.5%	50.7%	52.9%	21.2%	39.9%	–
CCCCCCCCn1ccc2cc(NC(=O)Cn3cc(CN4CCOCC4)nn3)ccc21	92.4%	108%	100%	92.9%	88.5%	75.2%	86.7%	86.8%	102%	–
CC[C@H](Nc1nc(N)nc(C)c1C#N)c1nc2cccc(NCCCCCC(=O)NO)c2c(=O)n1-c1ccccc1	78.7%	79.2%	5.55% (active)	71%	61.3%	45.1%	49.7%	15.7%	66.5%	45.8
COc1cccc(OC)c1Oc1c(-c2nc3ccccc3s2)c(C)nn1-c1ccccc1	51.7%	71.2%	74.8%	92.7%	84.8%	51.1%	73.7%	56.2%	62.9%	–
COc1ccc(/C=C/C(=O)c2cc3c(N)c(C(=O)Nc4ccc(OC)cc4)sc3nc2C)cc1	20.6%	-18% (active)	2.43% (active)	16.3%	20.2%	32.3%	9.81% (active)	21.8%	31.6%	–
CCN(CCO)CC(C)Nc1ccc([N+](=O)[O-])c2sc3ccccc3c(=O)c12 (configuration not stated)	27.2%	11.3%	36.4%	43.2%	26.7%	28.3%	12.3%	29.8%	16.2%	44.4
COc1cc(C2Cc3ncccc3-c3[nH]c(=O)c4cccnc4c32)cc(OC)c1OC (configuration not stated)	16.9%	0.572% (active)	41.1%	29.2%	15.8%	21.8%	18.6%	28.2%	29.2%	66.4
C#CC#CC#CC#CC#CC#CC#CC#CC[C@H]1OC[C@@H](COC(=O)O[C@@H](C(=O)O[C@H]2C[C@@]3(O)[C@@H](OC(=O)c4ccccc4)[C@@H]4[C@]5(OC(C)=O)CO[C@@H]5C[C@H](O)[C@@]4(C)C(=O)[C@H](OC(C)=O)C(=C2C)C3(C)C)[C@@H](NC(=O)c2ccccc2)c2ccccc2)O1	95.2%	7.9% (active)	32.8%	55.8%	43.4%	45.7%	64.8%	50.9%	41.1%	–
Cc1c(N2CN3C[C@H](C)N4CN(c5c(C)n(C)n(-c6ccccc6)c5=O)CN5C[C@@H](C)N(C2)C3C54)c(=O)n(-c2ccccc2)n1C (some centres not stated)	96.4%	102%	107%	101%	105%	94.2%	102%	96.7%	96%	–
CC(C)c1ccc(C(=O)Nc2sc3cc(O)ccc3c2C#N)cc1	18.9%	57.8%	22.6%	36%	29.2%	58.6%	22.3%	18%	25.4%	52.4
C/C(=N\Nc1nc(C)cs1)c1cc2ccccc2o1	98.8%	103%	119%	96.4%	94%	70.2%	92%	85.5%	85.8%	–
O=C(/C=C\c1ccco1)/C=C/c1ccco1	105%	108%	94.5%	105%	104%	95.6%	101%	100%	96.8%	–
Cc1cccc(NC(=O)CSc2nc3ccc([N+](=O)[O-])cc3[nH]2)c1	75.1%	90.4%	70%	80.3%	74.5%	75.1%	52%	42.6%	81.4%	–
Nc1nc(C(=O)N/N=C/c2ccc(N3CCOCC3)cc2)nn1-c1ccc(S(N)(=O)=O)cc1	108%	106%	83%	102%	98.3%	101%	102%	102%	97.4%	–
